The whole screen tested about 300,000 compounds, of which about 37,000 (12%) were called active. The sample as a whole holds a higher share of actives than the screen did. A number with no mark means an inactive call. No stated cut-off is given here; in the data, active means max response mostly above about 13% (no sharp cut-off); inactive means mostly below about 14%.
Test: Cycloheximide Counterscreen for Small Molecule Inhibitors of Shiga Toxin; further: read at 38.3 µM for the half of the compounds with a filed dose; 0% is about no effect
Details: cell reporter, cycloheximide protein synthesis inhibition counterscreen; stronger effect = higher value

First: O=c1c2ccccc2[nH]c(=S)n1CCN1CCC(=C(c2ccc(F)cc2)c2ccc(F)cc2)CC1
Second: O=C1CCN(Cc2ccc([N+](=O)[O-])cc2)CCN1[C@H](CO)Cc1ccccc1
The max response of the first is higher: -1.14% for the first, -3.88% for the second.

Compared with Cc1ccc(NC(=O)CN(C)C(=O)c2ccc(Br)o2)cc1, CN(CC(=O)Nc1ccccc1[N+](=O)[O-])Cc1ccc(Br)cc1 is higher in max response: -4.89% for the first, 7.65% for the second.

First: CCc1ccc(N(C(=O)c2csnn2)C(C(=O)NC2CCCCC2)c2ccncc2)cc1 (stereo not given)
Second: O=C(CN(C(=O)c1csnn1)c1ccc(Br)cc1)NC1CCCC1
The max response of the first is higher: 8.95% for the first, -2.24% for the second.

Compared with O=C(NNS(=O)(=O)c1ccccc1)c1cnn(-c2ccc(Cl)cc2)c1C(F)(F)F, O=C(c1ccc(Cl)cc1)c1cnc(Nc2ccccc2)s1 is higher in max response: 1.19% for the first, 8.33% for the second.

Compared with O=C(NC1CC1)c1ccc2c(c1)NC(=O)c1ccccc1S2, Cc1ccccc1NC(=O)c1cc(S(=O)(=O)Nc2cccc(C(=O)O)c2)ccc1Cl is lower in max response: 0.906% for the first, -4.93% for the second.

Going from CC(C)C[C@@H](CO)N1CCN(Cc2ccc(O)cc2)CCC1=O to CC(C)c1ccc2oc(=O)cc(CN3CCN(Cc4ccccc4)CC3)c2c1, the max response rises from -1.97% to -1.81%.

Going from CCCN1C2CCCC1CC(NC(=O)NC13CC4CC(CC(C4)C1)C3)C2 (stereo not given) to Cc1c(CCOC(=O)CC23CC4CC(CC(C)(C4)C2)C3)sc[n+]1Cc1ccc([N+](=O)[O-])cc1, the max response falls from 0.762% to -3.94%.

First: O=C(NCCc1ccccn1)c1nc(Cn2cc([N+](=O)[O-])cn2)no1
Second: O=C(CSc1ncn[nH]1)Nc1nc(-c2cccc([N+](=O)[O-])c2)cs1
The max response of the first is lower: -3.93% for the first, 2.28% for the second.

Going from O=C(Cn1nc(Cc2cccnc2)c2ccccc2c1=O)NCC1COc2ccccc2O1 (stereo not given) to Cn1c(CNc2nc(-c3ccccc3)cs2)nnc1SCC(=O)c1ccccc1, the max response rises from -4.83% to -2.68%.

First: S=c1[nH]nc(Nc2ccccc2)s1
Second: S=c1[nH]nc(-c2ccco2)n1/N=C/c1ccc(Br)s1
The max response of the first is lower: 1.07% for the first, 1.13% for the second.

Compared with O=C(CSCC(=O)Nc1cccc([N+](=O)[O-])c1)Nc1ccccc1, CSc1ccccc1NC(=O)CN(C)CC(=O)Nc1ccc(Cl)cc1[N+](=O)[O-] is higher in max response: 7.14% for the first, 7.28% for the second.

Compared with CCOC(=O)CSc1nnc(CNc2nc(-c3ccccc3)cs2)n1C, Cc1csc(NC(=O)CSc2ccc(-c3ccc(F)cc3)nn2)n1 is lower in max response: -0.673% for the first, -6.44% for the second.

First: O=C(CSc1nc2ccccc2c(=O)[nH]1)Nc1nc(-c2ccc(Br)cc2)cs1
Second: CCn1c(SCC(=O)Nc2ccc(S(=O)(=O)Nc3onc(C)c3C)cc2)nnc1-c1ccccc1
The max response of the first is lower: 3.64% for the first, 5.03% for the second.

First: Cc1cc2cc3c(cc2nc1SCC(=O)Nc1c(C)cccc1C)CCC3
Second: Cc1ccc(NC(=S)N/N=C2/CCCc3c(C)cc(C)cc32)cc1
The max response of the first is higher: 0.976% for the first, -1.84% for the second.

First: Fc1ccc(Cn2nnnc2C(c2cccs2)N2CCCCCC2)cc1 (stereo not given)
Second: O=C(c1cccnc1)N1CCN(S(=O)(=O)c2cccs2)CC1
The max response of the first is higher: 0.541% for the first, -2.02% for the second.

Going from CCOc1ccccc1NS(=O)(=O)c1cc2c3c(c1)C(C)C(=O)N3CCC2 (stereo not given) to CCn1c(=O)c(=O)[nH]c2c(=O)oc3ccc(S(=O)(=O)Nc4ccc(OC)cc4)cc3c21, the max response falls from -3.18% to -4.34%.

First: COc1ccccc1C1=Nc2cccc3cccc(c23)N1
Second: C=C(C)CNC(=S)Nc1ccc(S(=O)(=O)Nc2cnc3ccccc3n2)cc1
The max response of the first is lower: -1.72% for the first, -1.53% for the second.

First: CCCOc1ccccc1-c1nc(SCCC(=O)O)n[nH]1
Second: Cc1cccc(NC(=O)COC(=O)CCc2ccccc2)c1C
The max response of the first is lower: -3.17% for the first, -2.64% for the second.

First: CCOC(=O)C(C)Oc1cccc2c(=O)n(CC(=O)NCCc3ccc(OC)c(OC)c3)ccc12 (stereo not given)
Second: COc1ccc(C(=O)Nc2ccc(S(=O)(=O)Nc3onc(C)c3C)cc2)cc1OC
The max response of the first is lower: -2.75% for the first, -2.06% for the second.

Going from O=C(CNC(=O)c1cccnc1)N/N=C/c1cccnc1 to O=C(/C=C/c1ccc(Cl)cc1Cl)c1cccnc1, the max response rises from -3.21% to 2.63%.

Going from CN(C(=O)c1ccccc1)c1nccnc1C#N to COc1ccc(Br)cc1/C=N/Nc1ccc(Cl)c(C(=O)O)c1, the max response rises from -1.74% to 7.13%.

Going from O=C(NC(=S)Nc1ccc(Cl)c(C(=O)O)c1)c1cncc(Br)c1 to Cc1ccc(C(=O)NCCc2nnc(SCC(=O)Nc3cccc(C(=O)O)c3)n2C)cc1, the max response falls from 1.31% to -0.755%.

First: Cc1ccc(C)c(NC(=S)NCC(c2cccnc2)N2CCOCC2)c1 (stereo not given)
Second: Cc1cc(OC(C)C(=O)Nc2ccc(S(=O)(=O)Nc3onc(C)c3C)cc2)cc(C)c1Cl (stereo not given)
The max response of the first is lower: -3.15% for the first, -2.3% for the second.

In the case of Cc1noc(NS(=O)(=O)c2ccc(NC(=O)C34CCC(CC3)C4)cc2)c1C, the max response is reported as -1.3%.

With C/C(=N\Nc1cccc(C(=O)O)c1)c1ccc2c(c1)Nc1ccccc1S2 the max response was 31.5% (active).
In the case of CC(C)(C)C(=O)c1cnc(Nc2ccccc2)s1, the max response is reported as 44.2% (active).
For CCNC(=O)CSc1nc(-c2ccccc2)cs1, the max response was 44% (active).
With O=C(CSC1=NCCS1)Nc1nc(-c2ccccc2)cs1 the max response was 35.3% (active).
With O=C(CSc1nc(-c2ccccc2)cs1)Nc1cccc([N+](=O)[O-])c1 the max response was 39.4% (active).
With COc1ccccc1-c1nc(SC)n[nH]1 the max response was 23.3% (active).
For Cc1ccc(NC(=O)CN(C)Cc2ccc(F)cc2)c([N+](=O)[O-])c1, the max response was 12.6% (active).
In the case of O=C(N/N=C/c1sc(N2CCCCC2)nc1-c1cccs1)c1cccnc1, the max response is reported as 20.6% (active).
For Cc1ccc(C)c(NC(=S)NNC(=S)Nc2ccc(C(C)C)cc2)c1, the max response was 31% (active).
For CC(C)c1ccc(NC(=S)NNc2ccc(Cl)c(C(=O)O)c2)cc1, the max response was 38% (active).
With Cc1noc(NS(=O)(=O)c2ccc(N/C=C/C(=O)c3ccccc3)cc2)c1C the max response was 38.5% (active).
For O=C(/C=C/Nc1ccc(S(=O)(=O)Nc2cnc3ccccc3n2)cc1)c1cccnc1, the max response was 19.6% (active).
For Cc1ccc(C(=O)/C=C/Nc2ccc(S(=O)(=O)Nc3onc(C)c3C)cc2)cc1, the max response was 48.2% (active).

Source: PubChem BioAssay AID2314 (National Center for Advancing Translational Sciences (NCATS), 2010)
